Experimental data published in paper PMC4336329 (PLoS ONE, 2015).
About 14,000 (4.5%) of roughly 310,000 compounds showed an effect of 50% or more. The effect is printed as a negative number. Shown is part of a subset that was picked to be rich in strong results.

The compounds below were run against human ether-à-go-go-related gene (hERG) potassium channel (human, UniProt Q12809) (assay: primary screen, population patch clamp on CHO cells stably expressing hERG; higher = less effect of the substance).
Chain of human ether-à-go-go-related gene (hERG) potassium channel (Q12809 whole entry, looked up): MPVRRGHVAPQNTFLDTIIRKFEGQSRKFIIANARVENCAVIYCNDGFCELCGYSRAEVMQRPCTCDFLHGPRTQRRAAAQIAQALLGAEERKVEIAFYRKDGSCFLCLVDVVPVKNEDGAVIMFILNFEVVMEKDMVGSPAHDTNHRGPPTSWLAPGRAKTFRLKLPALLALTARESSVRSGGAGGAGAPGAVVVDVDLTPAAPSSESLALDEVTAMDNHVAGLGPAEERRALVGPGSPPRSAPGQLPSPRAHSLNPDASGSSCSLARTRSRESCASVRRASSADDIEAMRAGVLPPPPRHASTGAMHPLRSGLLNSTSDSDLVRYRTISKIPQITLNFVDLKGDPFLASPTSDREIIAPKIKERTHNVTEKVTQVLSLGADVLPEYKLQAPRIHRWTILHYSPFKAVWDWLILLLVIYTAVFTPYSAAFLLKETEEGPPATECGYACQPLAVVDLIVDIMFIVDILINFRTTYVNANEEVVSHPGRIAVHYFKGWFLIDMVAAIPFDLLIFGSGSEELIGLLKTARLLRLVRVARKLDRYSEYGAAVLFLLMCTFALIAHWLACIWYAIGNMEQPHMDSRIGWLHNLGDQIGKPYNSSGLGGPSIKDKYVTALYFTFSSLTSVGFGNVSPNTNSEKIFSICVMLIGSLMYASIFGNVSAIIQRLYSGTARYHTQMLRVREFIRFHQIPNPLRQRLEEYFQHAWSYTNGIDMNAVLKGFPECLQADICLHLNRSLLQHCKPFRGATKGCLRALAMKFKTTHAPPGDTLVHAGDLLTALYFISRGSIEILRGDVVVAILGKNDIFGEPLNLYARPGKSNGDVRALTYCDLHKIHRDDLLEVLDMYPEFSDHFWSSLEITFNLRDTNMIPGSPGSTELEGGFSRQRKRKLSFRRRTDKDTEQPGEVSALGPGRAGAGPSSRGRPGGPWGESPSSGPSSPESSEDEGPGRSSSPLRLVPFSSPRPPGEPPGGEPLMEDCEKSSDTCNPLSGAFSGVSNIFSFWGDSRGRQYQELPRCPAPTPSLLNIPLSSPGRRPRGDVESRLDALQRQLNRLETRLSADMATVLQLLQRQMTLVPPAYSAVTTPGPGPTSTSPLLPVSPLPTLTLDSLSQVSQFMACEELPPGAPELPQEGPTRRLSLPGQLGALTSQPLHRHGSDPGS
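Also: peak tail current of the secondary pulse compared with the same well before compound.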

Compound	hERG current change (%, negative = inhibition) at 10uM
COc1ccc(NC2c3ccccc3C(=O)N2Cc2ccc3c(c2)OCO3)cc1 (stereo not shown)	-17.7%
CCOC(=O)N1CCN(Cc2nc(-c3ccc(C)cc3)no2)CC1	-17.6%
CCN1CCN(C(=O)c2ccccc2N(Cc2ccccc2)S(=O)(=O)c2ccc(OC)cc2)CC1	-73.1%
CCOC(=O)C(=CNc1ncccc1C)C(=O)OCC	1.51%
Cc1cc(C)c(C(=O)COC(=O)c2cc([N+](=O)[O-])ccc2N2CCOCC2)cc1C	-4.07%
CN1CCN(C(=O)c2cnn(-c3ccccc3)c2NC(=O)c2cccs2)CC1	-29.2%
CCOCCCNC(=O)CCc1nnc2ccc(N3CCCCC3)nn12	11.1%
N/C(Cc1ccc([N+](=O)[O-])cc1)=N\OC(=O)C(c1ccccc1)c1ccccc1	-66.9%
COc1ccc(N(C)C(=O)c2cn(CC(C)C)c(=O)c3cc(OC)c(OC)cc23)cc1	8.8%
O=C(NCC1CCN(Cc2ccc(F)cc2)CC1)C1CCCN(c2ncnc3c2nc2n3CCCCC2)C1 (stereo not shown)	-39.6%
COc1ccc(C)cc1S(=O)(=O)Nc1cc(Cl)ccc1Cl	7.53%
COc1cccc(N2CCN(C(=O)c3cc4c(=O)n(Cc5ccccc5)ccc4nc3C)CC2)c1	-49.8%
CCOC(=O)C(CCSC)NC(=O)CN.Cl (stereo not shown)	-6.89%
O=S(=O)(Nc1ccc(F)cc1)N1CCCCCC1	-15.6%
Cc1cc(Cl)ccc1OCC(=O)N1CCCCC1	-0.846%
CCn1c(SCC(=O)Nc2cccc(C)n2)nnc1-c1ccco1	-50.9%
Oc1ccc(-c2cccc(-c3ccc(O)cc3)c2)cc1	3.27%
O=C(NC1CCCC1)C(c1ccncc1)N(CCCN1CCOCC1)C(=O)c1ccc(-c2ccccc2)[nH]1 (stereo not shown)	-61.1%
COc1ccccc1NC(=S)N(Cc1cccnc1)Cc1ccco1	-33.6%
CCc1ccc2[nH]c(=O)c(-c3ccccc3)c(O)c2c1	17.5%
CC(=O)Nc1sc2c(c1CN1CCN(c3ccccn3)CC1)CCCC2	-55.3%
O=C(Nc1ccc2c(c1)OCO2)C1CCN(C(=O)c2ccc([N+](=O)[O-])cc2)CC1	-84.2%
CNC(=O)c1c(NC(NC(=O)c2ccco2)C(=O)c2ccc(Cl)cc2)sc2c1CCCC2 (stereo not shown)	-20.3%
O=C(Nc1cccc(Cl)c1)N1CCN(C/C=C/c2ccccc2)CC1	-68.5%
Cc1cc(Cl)ccc1OCC(=O)NCCCn1ccnc1	-29.8%
COCCCNC(=O)c1cccn2c(=O)c3cc4ccccc4cc3nc12	-42.2%

Compound	hERG current change (%, negative = inhibition) at 10uM
N#CCc1c(C#N)c(N)nc(N2CCN(S(=O)(=O)c3ccccc3)CC2)c1C#N	-0.357%
CCCc1cc(=O)n(-c2nc3ccccc3s2)[nH]1	11.2%
Cc1nn(C)cc1CN1CCCC(C(=O)c2ccc(-c3ccccc3)cc2)C1 (stereo not shown)	-45.4%
COc1ccc([N+](=O)[O-])cc1NC(=O)CSCc1ccccc1C	-7.85%
Cc1cccc(CN2CCc3c(OCC(=O)NCc4ccco4)cccc3C2=O)c1	-51.2%
CCn1ncc(S(=O)(=O)Nc2cccnc2)c1C	5.02%
CN(C)S(=O)(=O)c1ccc2c(c1)C(CC(=O)O)NC2=O (stereo not shown)	6.72%
O=C(CN1CCC(C(=O)c2ccc(F)cc2)CC1)Nc1ccccc1	-29.7%
COc1cc(CNCc2ccncc2)cc(Br)c1OCc1ccccc1F.Cl	-43.3%
O=C(NCC1OCCCN1S(=O)(=O)c1cc(F)ccc1F)C(=O)NC1CCCCC1 (stereo not shown)	-3.8%
Cc1nn(C)c(C)c1NC(=O)/C(C#N)=C\N(C)C	12.6%
COc1ccc(-n2nc([N+](=O)[O-])c(=NC3CCN(Cc4ccccc4)CC3)n2O)cc1	-39.8%
CC1CCN(C(=O)c2ccc(CSc3nc4ccncc4n3Cc3ccc(F)cc3)cc2)CC1	-46%
c1nc(Nc2ccc(N3CCOCC3)cc2)c2ccsc2n1	-7.59%
COC(=O)c1ccc(CN2C(=O)c3ccccc3C2=O)cc1	8.01%
O=C1CCCN1CCCNS(=O)(=O)c1ccc(F)cc1F	8.77%
O=C(c1[nH]nc2c1CCc1ccccc1-2)N1CCN(Cc2ccc3c(c2)OCO3)CC1	-26.9%
O=C(Nc1ccc(O)c(-c2nc3ccccc3s2)c1)c1cccs1	-9.79%
CC(C)OCCCNC(=O)c1cc(Sc2ccc(F)cc2)nc2ccccc12	-5.77%
O=C(Nc1ccc2c(c1)OCO2)c1ccc(Cl)s1	-2.22%
Cc1cc(N2CCN(C)CC2)nc2ccc(NC(=O)c3ccc(Br)o3)cc12	-77.4%
COc1ccc(-c2csc(NC(=O)c3ccc(OCC(=O)N4CCOCC4)c(OC)c3)n2)cc1OC	-27.6%
COc1ccc(OCC(O)Cn2c(=N)n(CCN3CCCCC3)c3ccccc32)cc1.Cl (stereo not shown)	-68.1%
CCC(CC)c1nnc(NC(=O)c2cc(-c3ccccc3)nc3ccccc23)s1	9.31%
O=C(Cn1cc2c(n1)CCCCC2)NC1CCN(Cc2ccccc2)CC1	-58.5%
CCOC(=O)c1sc(/S(C)=N\S(=O)(=O)c2cccc(Cl)c2)c2c1CCC=C2 (stereo not shown)	-51.9%
